Structures are written as SMILES. The campaign covered roughly 360,000 compounds. About 3,100 (0.86%) were called active.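 Rule for the calls: active = inhibition or corrected inhibition above about 18%, plus a signal ratio from 0.5 to 1.5 (limit read from the data, passing the limit was not always enough); inactive = the rest.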 The full list was thinned out, with actives kept by preference.

This assay deals with Neuropilin-1 (Homo sapiens) (UniProt O14786). Briefly: NRP-1/CendR peptide interaction modulators – biochemical, fluorescence polarization, uHTS, primary screen (AID 602438). To be noted: FAM-RPARPAR peptide binding to NRP-1, fluorescence polarization; at 25 µM; hits give high values. (In general: Fluorescence polarisation rises when a labelled molecule tumbles more slowly, as on binding a larger partner.)
Sequence of Neuropilin-1 (Homo sapiens) (O14786 whole entry, looked up): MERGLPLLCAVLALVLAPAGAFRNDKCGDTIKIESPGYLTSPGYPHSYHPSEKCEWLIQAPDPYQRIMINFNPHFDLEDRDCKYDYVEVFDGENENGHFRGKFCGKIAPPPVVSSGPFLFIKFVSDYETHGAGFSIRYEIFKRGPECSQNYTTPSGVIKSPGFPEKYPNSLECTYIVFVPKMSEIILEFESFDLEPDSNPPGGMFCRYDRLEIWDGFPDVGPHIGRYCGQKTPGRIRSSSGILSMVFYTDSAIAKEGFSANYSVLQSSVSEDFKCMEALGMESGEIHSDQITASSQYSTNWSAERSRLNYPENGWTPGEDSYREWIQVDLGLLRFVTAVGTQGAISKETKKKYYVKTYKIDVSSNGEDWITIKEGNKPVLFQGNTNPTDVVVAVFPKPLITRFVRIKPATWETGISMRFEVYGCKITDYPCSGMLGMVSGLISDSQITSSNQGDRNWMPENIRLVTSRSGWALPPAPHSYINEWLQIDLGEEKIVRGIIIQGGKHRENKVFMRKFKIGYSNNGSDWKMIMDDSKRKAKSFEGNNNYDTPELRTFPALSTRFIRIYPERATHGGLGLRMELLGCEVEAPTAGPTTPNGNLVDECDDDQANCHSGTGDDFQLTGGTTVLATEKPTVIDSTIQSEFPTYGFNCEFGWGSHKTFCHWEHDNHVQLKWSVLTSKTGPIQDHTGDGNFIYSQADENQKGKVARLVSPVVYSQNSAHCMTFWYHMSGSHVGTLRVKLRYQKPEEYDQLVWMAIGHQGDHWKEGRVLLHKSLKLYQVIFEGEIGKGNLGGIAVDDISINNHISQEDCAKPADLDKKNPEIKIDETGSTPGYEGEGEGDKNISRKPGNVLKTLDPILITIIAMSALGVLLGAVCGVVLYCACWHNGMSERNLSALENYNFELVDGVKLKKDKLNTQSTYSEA
For the compound `Cc1ccc2c(c1)N(CCCC(=O)NCc1cccnc1)C(=O)CO2`, the inhibition (in general, the relative decrease from the control value, in per cent) is 12.9% (inactive). With `O=C(CCNC(=O)c1ccccc1Cl)NN=Cc1ccco1` the figure was 10.2% (inactive); with `CC1CCN(C(=O)/C(=C\c2ccccc2F)NC(=O)c2ccccc2)CC1`, 9.8% (inactive). Consider `CCCc1cc(=O)oc2c(C)c(OC(C)C(=O)NCC(O)c3ccccc3)ccc12` (stereo not given), for which the inhibition is 22.4% (active).

Turning to `COC(=O)Nc1ncc(CN2CCCCC2)s1`, the inhibition is 6.1% (inactive).

On to `CCOC(=O)[C@@H]1[C@H]2COc3cc(OC)ccc3[C@@H]2N2C(=O)N(c3cccc(C)c3)C(=O)[C@@]12C`, for which the inhibition is 4.4% (inactive). The result for `O=C1C2C3C=CC(C3)C2C(=O)N1c1ccc(-c2nc3ccccc3c(=O)o2)cc1` (stereo not given) reads 0.6% (inactive); that for `O=S(=O)(c1ccc(Cl)cc1)c1nc(-c2ccccc2F)oc1NCCN1CCOCC1`, 5.8% (inactive). The result for `COc1ccccc1OCCC(=O)OCC(=O)NCc1ccccc1` reads 31.3% (active). With `CC1(C)NC(=O)N(CC(=O)N2CCN(S(=O)(=O)c3ccccc3F)CC2)C1=O` the figure was -17.9% (inactive). In the case of `COc1cc(/C=N\NC(=O)CNC(=O)c2cccc([N+](=O)[O-])c2)ccc1O`, the inhibition is 21.9% (active). With `Cc1nn(CCCC(=O)NCc2ccccc2Cl)c(=O)c2nccn12` the figure was 3.3% (inactive); with `CCC(NC(=O)c1cc(COc2ccc(F)c(F)c2)on1)c1ccncc1` (stereo not given), 1.4% (inactive). With `Cc1ccc(-c2nc(CS(=O)CC(=O)N3CCN(c4ncccn4)CC3)c(C)o2)cc1` (stereo not given) the figure was -11.2% (inactive). With `O=C(NC12CC3CC(CC(C3)C1)C2)N1CCCC(CO)C1` (stereo not given) the figure was -1.5% (inactive); with `CCCN(CC1CC1)C(=O)COC(=O)c1ccc(C)cc1O`, -9.9% (inactive); with `O=C(Cc1ccccc1Cl)N1CCOCC1`, 45.9% (active). For `CN(Cc1ccccc1)C(=O)C1CCCN(c2ncnc3c2nc2n3CCCCC2)C1` (stereo not given), the inhibition is 10% (inactive). On to `COc1ccc(C(=O)N2CC3(C)CC2CC(C)(C)C3)cc1OC` (stereo not given), for which the inhibition is 33.3% (active). As for `CCN(CC(=O)Nc1c(F)cccc1F)C(=O)c1ccc(-c2ccc(C(C)=O)cc2)o1`, the inhibition was 45.1% (active). As for `CC(C)C1Cc2[nH][nH]c(=O)c2C(c2ccc(Cl)cc2)O1` (stereo not given), the inhibition was -4.6% (inactive). With `O=C(Nc1cccc(OCC(=O)N2CCOCC2)c1)C1CCCCC1` the figure was 21.3% (active); with `CCOc1ccc(CCNC(=O)C2=C(C)C(=O)OC23CCC(C)CC3)cc1OCC` (stereo not given), -1.3% (inactive). For `CNS(=O)(=O)c1cnccc1N1CCN(c2cccc(C)c2)CC1`, the inhibition is -5.1% (inactive). With `COc1ccc(-c2ccc3nnc(SCC(=O)Nc4ccc(NC(C)=O)cc4)n3n2)cc1` the figure was -19% (inactive). The result for `Cc1cccc(N(C(=O)c2ccc(CN3CCOCC3)o2)C(C(=O)NC2CCCCC2)c2ccc(F)cc2)c1` (stereo not given) reads -7.1% (inactive); that for `Cc1noc(C)c1CSCC(=O)Nc1ccc(Br)cc1Cl`, 12.2% (inactive). With `Cc1cc2c(cc1C)N(C(=O)CN1C(=O)c3ccccc3C1=O)C(C)(C)c1ssc(=S)c1-2` the figure was 23.1% (active); with `O=P(c1cccs1)(c1cccs1)c1cccs1`, 6.4% (inactive). Regarding `O=C(O)c1ccccc1OCc1ccccc1Cl`, the inhibition is 5.3% (inactive). With `COc1cccc(NC(=O)C2(C)CCN2C(=O)CCC2CCCC2)c1` (stereo not given) the figure was -6.9% (inactive); with `O=C(c1ccc(F)cc1)C1CCN(Cc2cn[nH]c2-c2ccccc2)CC1`, -10.4% (inactive); with `Cc1cc(C)c(S(=O)(=O)N2C=CC(C(F)(F)F)=NCC2)c(C)c1`, 3.5% (inactive).

`COc1ccc(CNC(=O)[C@H](Cc2c[nH]c3ccccc23)NC(C)=O)cc1OC`: the inhibition is -6.3% (inactive).

With `O=C(O)C1CCCN1c1nc(Cl)ccc1[N+](=O)[O-]` (stereo not given), the inhibition was -0.9% (inactive). As to `Cc1nc(-c2ccc(F)cc2)c(CC(=O)N(C)CC(=O)Nc2c(C)cccc2C)s1`, the inhibition is -11.9% (inactive). With `CCCN1C2CCCC1CC(NC(=O)NC13CC4CC(CC(C4)C1)C3)C2` (stereo not given) the figure was 5.4% (inactive). In the case of `CN(C)CCOC(=O)C(c1ccccc1)C1(O)CCCC1` (stereo not given), the inhibition is 5.3% (inactive).

Take `COC(=O)c1cc(NC(=O)CN2CCN(C(C)=O)CC2)cc(C(=O)OC)c1`: the inhibition was 3% (inactive).

Take `COCC1CCN(C(=O)CCc2nnc(C3(c4ccc(Cl)cc4)CCC3)o2)C1` (stereo not given): the inhibition was 11.4% (inactive). The result for `Nc1nc2c(Br)ccc(Br)c2cc1C(=O)NCCc1ccccc1` reads 6.1% (inactive); that for `CCCCC(=O)N(C)c1c(CC)nc2c(OCc3ccc(S(C)(=O)=O)cc3)cccn12`, 1.6% (inactive); that for `Cc1sc(NC(=O)C2C3CCC(O3)C2C(=O)O)c(C(=O)OC(C)C)c1-c1ccc(Cl)cc1` (stereo not given), 21% (active).

Turning to `CN(C(=O)C1CCN(c2ncnc3c2nc2n3CCCCC2)CC1)C1CCCCC1`, the inhibition was 18.4% (active). The result for `NS(=O)(=O)c1ccc(CCNC(=O)c2nc(CS(=O)(=O)c3ccc(Cl)cc3)no2)cc1` reads -1.3% (inactive). With `Cc1ccc2c(c1)C1CN(C)CCC1N2C(=S)Nc1ccc(Cl)cc1Cl` (stereo not given) the figure was -11.4% (inactive); with `CCOc1ccc(NC(=O)COc2ccc(C(=O)NC3CCCc4ccccc43)cc2OC)cc1` (stereo not given), -6.4% (inactive); with `O=C(CCN1CCCO1)N1CCCC(N2CCN(c3cccc(C(F)(F)F)c3)CC2)C1` (stereo not given), 10.2% (inactive).

For `O=C(Nc1nnc(COc2ccccc2)s1)Nc1ccccc1F`, the inhibition is -10.8% (inactive).

With `O=C(NCc1ccc2c(c1)OCO2)C1CCCN(S(=O)(=O)c2cccs2)C1` (stereo not given), the inhibition is -10.1% (inactive).

Regarding `CCOC(=O)C1=C(N)N2C(=O)C(C)SC2=C(C(=O)OCC)C1c1cc(OC)c(OC)c(OC)c1` (stereo not given), the inhibition was 6.5% (inactive). With `COc1ccccc1N1CCN(C(=O)c2cc(=O)c3cc(C)cc(C)c3o2)CC1` the figure was 14.6% (inactive); with `CO[C@@H]1CN(C)C(=O)c2cc(NC(=O)Nc3cc(F)ccc3F)ccc2OC[C@H](C)N(C(=O)c2ccccn2)C[C@@H]1C`, 2.7% (inactive); with `COc1cc(Br)c(-c2sc(Nc3ccccc3)n[n+]2-c2ccccc2)cc1OC`, 23.7% (active). The result for `COc1ccc(C)cc1Nc1n[n+](-c2ccccc2)c(-c2cccc(Cl)c2Cl)s1` reads 9.5% (inactive). The result for `CC(=O)NC(CC(=O)Nc1nc(-c2ccccc2)c(C(C)=O)s1)c1ccccc1` (stereo not given) reads -4.6% (inactive); that for `C[C@H]1CC[C@]2(O[C@@H](CCO)C[C@@H](O)[C@@H]2O)O1`, 13.5% (inactive). For `CC1(C)CN(c2ccc(-c3ccnc4ncnn34)cc2)C1=O`, the inhibition is 9.3% (inactive).

`CN(CC(=O)NCCc1ccc(S(N)(=O)=O)cc1)CC(=O)Nc1ccc(F)c(F)c1F`: the inhibition is 7.4% (inactive). With `O=C(C1CCCN1S(=O)(=O)c1ccc(Br)cc1)N1CCOCC1` (stereo not given), the inhibition is 6.9% (inactive). The result for `Cc1nnc(CN(C)Cc2cn[nH]c2-c2ccc(-c3ccccc3)cc2)o1` reads -2.9% (inactive); that for `O=C(O)c1ccc(COc2c(F)c(F)cc(F)c2F)o1`, 45.5% (active). On to `O=C(O)c1ccc(NC(=O)c2ccc(COc3ccc(Cl)cc3)o2)cc1`, for which the inhibition is -6.7% (inactive).

As for `O=C1CCC/C=C/C[C@@H](CC(=O)N(CCO)Cc2ccccc2)C(=O)NC[C@H](c2ccccc2)O1`, the inhibition is 4.9% (inactive). Turning to `Cc1cc(S(=O)(=O)c2cc3ccc(O)c(C)c3oc2=O)ccc1F`, the inhibition was 6% (inactive). With `COC(=O)c1cc(OCC(=O)NC2CCCc3ccccc32)cc(C(=O)OC)c1` (stereo not given) the figure was 11.6% (inactive); with `CCOC(=O)C1=CC[C@@H](c2ccccc2)N(S(=O)(=O)c2ccc(C)cc2)[C@H]1c1ccc(CC)cc1`, 11.1% (inactive). With `CCOC(=O)/C=C/c1ccc(C(F)(F)F)cc1S(=O)(=O)NC(C)(C)C` the figure was 26.8% (active). The result for `O=C(Cc1ccccc1Cl)N1CCN(c2ccccn2)CC1` reads -9.5% (inactive); that for `CCOC(=O)N1CCC(N(CCOC)C(=O)Nc2ccc(C)c(C)c2)CC1`, -9.1% (inactive).

For `CC1=C(C(N)=O)C(c2sccc2C)n2nnnc2N1` (stereo not given), the inhibition was -5.6% (inactive). The result for `Cc1cc(=O)oc2c(C)c(OCC(=O)NCCc3ccc(S(N)(=O)=O)cc3)ccc12` reads -18.3% (inactive). With `CC(=O)N1CC2(C)CN(C(C)=O)CC(C)(C1)C2=O`, the inhibition is 11.7% (inactive). The result for `COc1ccc(-c2oc3ncnc(NCCCO)c3c2-c2ccc(OC)cc2)cc1` reads 4.1% (inactive). Take `Nc1nc(SCc2ccc([N+](=O)[O-])cc2)c2ncn(C3OC(CO)C(O)C3O)c2n1` (stereo not given): the inhibition was -20.4% (inactive). With `CCOC(=O)c1cc2cc(C)ccc2[nH]1`, the inhibition is 1.1% (inactive). With `CCOCCC(=O)Nc1ccc2c(c1)c(=O)n(C)n2-c1ccc2ccccc2c1` the figure was -1.8% (inactive); with `Cc1ccccc1-c1nnc(SCC(=O)NCc2ccc3c(c2)OCO3)n1C`, 38.3% (active).

Turning to `O=C(c1c(F)cccc1Cl)N1CCN(S(=O)(=O)c2ccc3c(c2)OCCCO3)CC1`, the inhibition was 2.8% (inactive). `COc1cccc(-n2cc3c(c2-c2ccccc2)c(=O)n(C)c(=O)n3C)c1`: the inhibition is -0.7% (inactive).

Source of the values: PubChem BioAssay AID602438 (Sanford-Burnham Center for Chemical Genomics, 2012).
